# Potency and affinity values are given separately. Unmarked numbers belong to inactive results.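 How the source made its calls: active means compounds whose curve fit is tight, with span above 25% and half-effect concentration below 10 µM; inactive means the rest.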
# Target: Beta-adrenergic receptor kinase 1 (Homo sapiens) (UniProt P25098)
# Test: aptamer displacement from bead-bound GRK2 – biochemical, cherry pick 1, bead flow cytometry, dose response (AID 504500)
# Settings: bead-bound biotinylated GRK2, FAM-aptamer displacement; series mostly up to 33 µM; inhibition of aptamer binding: at the top concentration
# Chain of Beta-adrenergic receptor kinase 1 (Homo sapiens) (P25098 whole entry, looked up): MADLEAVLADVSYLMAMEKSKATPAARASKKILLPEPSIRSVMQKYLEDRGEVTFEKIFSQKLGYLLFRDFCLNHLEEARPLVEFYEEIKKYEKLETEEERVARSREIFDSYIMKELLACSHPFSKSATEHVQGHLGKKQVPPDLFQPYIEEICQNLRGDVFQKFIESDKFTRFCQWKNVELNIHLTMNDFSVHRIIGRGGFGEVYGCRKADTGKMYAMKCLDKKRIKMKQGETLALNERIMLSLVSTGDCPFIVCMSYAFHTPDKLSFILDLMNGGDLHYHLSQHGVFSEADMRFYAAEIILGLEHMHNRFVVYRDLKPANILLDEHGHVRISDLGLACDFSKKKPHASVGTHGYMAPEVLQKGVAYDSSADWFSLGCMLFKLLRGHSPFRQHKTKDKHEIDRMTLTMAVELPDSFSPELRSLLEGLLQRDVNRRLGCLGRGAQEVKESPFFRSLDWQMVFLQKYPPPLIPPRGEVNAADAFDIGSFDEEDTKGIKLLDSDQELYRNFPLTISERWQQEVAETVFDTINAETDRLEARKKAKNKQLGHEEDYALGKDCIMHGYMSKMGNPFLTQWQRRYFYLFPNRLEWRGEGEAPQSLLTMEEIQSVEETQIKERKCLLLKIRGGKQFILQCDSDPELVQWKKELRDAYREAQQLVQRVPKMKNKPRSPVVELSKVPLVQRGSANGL
row,SMILES,inhibition of aptamer binding [%]
1,Cc1ccc(CCNC(=O)CCS(=O)(=O)c2ccc(Br)cc2)cc1,66
2,CCN1/C(=C/c2ccc3ccc(C)cc3[n+]2CC)Sc2ccccc21,-3.68
3,COc1ccc(N2CCN(C(CNS(=O)(=O)c3ccc(C)cc3)c3ccccc3)CC2)cc1 (stereo unspecified),3.97
4,CCN1/C(=C/C=C/c2sc3ccccc3[n+]2CC)Sc2ccccc21,-5.22
5,COC(=O)c1ccc(NC(=O)CCS(=O)(=O)c2ccc(Br)cc2)cc1,76.5
6,COc1ccc2nc(SCC(=O)Nc3ccc4c(c3)OCCO4)[nH]c2c1,-0.24
7,CCN1/C(=C/c2ccc3cccc(C)c3[n+]2CC)Sc2ccccc21,44.9
8,COc1ccc(OC)c(N2C(=O)[C@@H]3C(c4ccccc4Cl)=NO[C@@H]3C2=O)c1,76.3
9,Cc1cc2ccccc2n1CCNC(=O)c1ccccc1,-0.61
10,O=C(CCS(=O)(=O)c1ccc(Br)s1)N1CCc2ccccc21,-2.03
11,CC1CCN(C(=O)c2[nH]cnc2C(=O)Nc2cccc(Cl)c2)CC1,-9.82
12,O=C(CCS(=O)(=O)c1ccc(Br)cc1)NCc1cccs1,78.5
13,CCN1/C(=C\c2ccc3ccccc3[n+]2CC)Sc2cc(C)ccc21,63.6
14,CCOc1ccc(CCNC(=O)CCS(=O)(=O)c2ccc(Br)cc2)cc1OCC,2.77
15,Cc1ccc(S(=O)(=O)Cc2ccc(C(=O)O)o2)cc1,-1.3
16,O=C(CCS(=O)(=O)c1ccc(Br)cc1)NCCc1ccccc1,76.5

row,SMILES,inhibition of aptamer binding [%]
1,CNC(=O)c1[nH]cnc1C(=O)Nc1ccc(F)cc1,1.5
2,CC(=O)N1CCN(Cc2nc3cc(Cl)ccc3c(=O)[nH]2)CC1,59.3
3,COc1ccc(NC(=O)CCS(=O)(=O)c2ccc(Br)s2)cc1,63.9
4,C=C(C)C(=O)Nc1cccc(C2=NOC3(C2)C[C@H](C(N)=O)N(C(=O)CC#N)C3)c1 (stereo partly specified),-8.72
5,COc1ccc(N2CCN(C(CNS(=O)(=O)c3ccccc3)c3ccccc3)CC2)cc1 (stereo unspecified),3.82
6,CCOc1ccccc1NC(=O)CCS(=O)(=O)c1ccc(Br)cc1,1.18
7,O=C(CCS(=O)(=O)c1ccc(Br)s1)Nc1ccccc1Br,31.5
8,Cc1ccc(OCC(=O)c2c(N)n(C)c(=O)n(C)c2=O)c([N+](=O)[O-])n1,85
9,C=C(C)C(=O)Nc1cccc(C2=NOC3(C2)C[C@@H](C(N)=O)N(C(=O)/C=C/C=C/C)C3)c1 (stereo partly specified),84.2
10,Cc1cccc(CCNC(=O)CCS(=O)(=O)c2ccc(Br)cc2)c1,43.7
11,CC(=O)N1CCCc2cc(S(=O)(=O)CCC(=O)N3CCN(c4cccc(C)c4)C(C)C3)ccc21 (stereo unspecified),-2.62
12,COCCNC(=O)C/C(C)=N/NC(=O)C(=O)NC1CCCCC1,2.44
13,Cc1ccc(C(=O)Nc2cccc(C(=O)NCc3ccco3)c2)cc1,2.31
14,O=C(CCS(=O)(=O)c1ccc(Br)cc1)NC1CCCC1,49.7
15,C#CCSc1nc2sc3c(c2c(=O)n1C)CCC3,85.1

# Source: PubChem BioAssay AID504500 (NMMLSC, 2011)
